Screening results deposited in PubChem BioAssay by National Center for Advancing Translational Sciences (NCATS).
FLuc modulator: qHTS profiling assay for firefly luciferase inhibitor/activator using purifed enzyme and Km concentrations of substrates (counterscreen for miR-21 project); 360,000 tested, 6.9% active; purified FLuc, Km substrates, luminescence inhibition; Potency, µM (titrated, usually from 57.5 µM), inactives show at the top dose activity change, negative = inhibition, actives largely listed as inhibitors; Luciferin 4-monooxygenase (Photinus pyralis), P08659;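 note: plate controls were vehicle for no effect and reference inhibitor for full effect; nearly all actives have a fitted effect of over 55% in size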
Target sequence (P08659 whole entry, looked up): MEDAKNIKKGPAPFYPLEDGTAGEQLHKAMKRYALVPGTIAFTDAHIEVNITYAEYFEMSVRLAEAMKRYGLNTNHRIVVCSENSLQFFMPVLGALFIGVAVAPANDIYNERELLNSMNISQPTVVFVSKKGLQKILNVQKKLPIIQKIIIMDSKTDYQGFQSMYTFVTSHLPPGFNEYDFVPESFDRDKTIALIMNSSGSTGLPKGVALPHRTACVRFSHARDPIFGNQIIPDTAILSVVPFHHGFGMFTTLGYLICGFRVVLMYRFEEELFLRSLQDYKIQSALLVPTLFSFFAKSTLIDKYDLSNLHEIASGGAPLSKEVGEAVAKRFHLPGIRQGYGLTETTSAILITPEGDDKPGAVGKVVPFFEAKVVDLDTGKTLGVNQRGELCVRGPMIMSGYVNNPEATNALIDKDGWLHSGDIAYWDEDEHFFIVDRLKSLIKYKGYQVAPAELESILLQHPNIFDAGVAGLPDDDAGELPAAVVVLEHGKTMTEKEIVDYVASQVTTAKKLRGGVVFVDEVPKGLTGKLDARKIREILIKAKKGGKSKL
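Purified P. pyralis luciferase, 10 nM final, with Km-level 10 uM D-luciferin and 10 uM ATP in 50 mM Tris acetate pH 7.5, 10 mM Mg acetate, 0.01% Tween-20, 0.05% BSA; 6-point qHTS titration about 60 µM downward; luminescence read.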
Rab9 prom act: qHTS Assay for Rab9 Promoter Activators. Potency, µM (top dose mostly 9.22 µM), for inactives: at the highest dose activation, negative = inhibition, most hits filed as activators. Huh7 Rab9 promoter-luciferase reporter, luminescence, 24 h. 320,000 tested, 2.8% active; note: % of control where 0% means no effect; nearly all actives have a fitted effect of over 60% in size
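Measured in stably transfected Huh7 cells bearing a Rab9 promoter–luciferase construct: 24 h compound treatment at 37 °C, followed by luminescence detection.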
ELG1 genotoxic: qHTS screen for small molecules that induce genotoxicity in human embryonic kidney (HEK293T) cells expressing luciferase-tagged ELG1; 330,000 tested, 1.3% active; Potency, µM (highest dose often 46 µM), for the others: top-dose activity change, positive = activation, hits mostly activators; HEK293T ELG1-luciferase reporter, luminescence, 16 h; AID 504466, 2011; note: % of control where 0% means no effect; nearly all actives have a fitted effect of over 60% in size
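16 hr compound incubation (37 °C, 5% CO2) of HEK293T cells carrying luciferase-tagged ELG1; luciferase then measured by ONE-Glo luminescence after 30 min at RT.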
NPC1 promoter act: qHTS Assay for NPC1 Promoter Activators; Huh7 NPC1 promoter luciferase reporter, 24 h; Potency, µM (series often up to 9.22 µM), for inactives: at the highest dose activation, most hits filed as activators; 320,000 tested, 2.4% active; note: % of control where 0% means no effect; nearly all actives have a fitted effect of over 60% in size
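Luminescence from an NPC1 promoter-driven luciferase reporter in stably transfected Huh7 cells was measured after 24 h compound treatment at 37 °C, followed by 10 min ambient incubation with luciferase detection reagent.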
SMN2 splice enh: qHTS Assay for Enhancers of SMN2 Splice Variant Expression. HEK293 SMN2-luciferase splicing reporter, luminescence, 30-36 h. 210,000 tested, 2.8% active. AID 1458, 2008. Potency, µM (titrated, usually from 46.1 µM), without a hit: top-dose activity change, positive = activation, hits mostly activators; note: % of control where 0% means no effect; nearly all actives have a fitted effect of over 55% in size
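HEK293 cells carry an SMN2 minigene-luciferase reporter in which exon 7 inclusion puts luciferase in frame. Cells were seeded at 2000 cells/well, attached for 10-12 hours, then exposed to compounds for 30-36 hours at 37C before ONE-Glo luminescence.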
Numbers without * were called inactive; ? = inconclusive; nt = no result shown; ! = not active in a repeat; [ ] = dose if it differs, or a comment. A selection: hits, their analogues and other compounds. The true share with any hit is near 7.5%. Calls come from the whole dose curve; as a rule, active = well fitted curve in the direction sought with a large enough effect; inconclusive = small, poorly fitted or top-dose-only effect, or another doubt; inactive = no such curve, though single readings can be large; an effect the other way counts as inactive or inconclusive. Potency is the fitted concentration of half-maximal effect.

SMILES | FLuc modulator | Rab9 prom act | ELG1 genotoxic | NPC1 promoter act | SMN2 splice enh
Cc1ccc2oc(-c3ccc(C)c(NC(=O)c4ccc5c(c4)OCCO5)c3)nc2c1 | -16% | nt | nt | nt | 2%
O=C(NCCSCc1c(F)cccc1Cl)Nc1ccccc1 | 17µM* | 9% | 4% | 18% | nt
COCCNC(=O)CN(C(=O)Cn1nnc2ccccc21)c1ccc(C)cc1 | -2% | -3% | -2% | -3% | -9%
Cc1ccccc1NC(=O)c1ccc2[nH]c(C)c(C)c2c1 | 21µM* | nt | nt | nt | nt
COc1ccc(C2CC(=O)N(Cc3ccc(F)cc3)c3ccccc3S2)cc1OC (configuration not stated) | 0% | nt | nt | nt | -42%
CCC(=O)Nc1ccc(C(=O)Nc2cccc(C)n2)cc1 | 17µM* | 2.5µM* | ? | 3.5µM* | nt
O=C(Cc1csc(-c2ccccc2)n1)NCc1ccc(F)cc1 | -19% | 0% | 1% | -1% | nt
CC(C)(C)c1ccc(OCC(=O)Nc2cccc(S(=O)(=O)NC3=NCCCCC3)c2)cc1 | 11µM* | -1% | 0% | -1% | nt
O=c1cnn(-c2ccccc2)c(-c2ccccc2)c1 | 11µM* | 5% | -7% | 27% | -8%
Cc1ccc(NC(NC(=O)c2ccccc2[N+](=O)[O-])C(Cl)(Cl)Cl)cc1 (configuration not stated) | 2% | -6% | -4% | -6% | -26%
Cc1ccc(C(=O)NCCN2CCOCC2)cc1 | -9% | 5% | 6% | -2% | 0%
CCOC(=O)c1csc(NC(=O)c2ccc3c(c2)OCCO3)n1 | 3.8µM* | ? | 1% | ? | nt
CC(C)CCN1CCN(Cc2ccc(C#CC(C)(C)O)s2)CC1CCO (configuration not stated) | 1% | 0% | 0% | -4% | nt
Cc1cc(NC(=O)CCc2ccc(S(=O)(=O)N3CCOCC3)cc2)n(-c2ccccc2)n1 | 1% | -5% | -8% | -4% | -77%
O=C(Nc1ccc(C(=O)N2CCCCC2)cc1)C1=CSCCO1 | 12µM* | ? | ? | 2.8µM* | nt
COc1cc(C(=O)Oc2ccccc2/C=N/NC(=O)c2ccc(Cl)cc2Cl)cc(OC)c1OC | ? | ? | 15% | 3.5µM* | ?
C=CCn1c(COc2ccccc2)nnc1SCC(=O)Nc1ccc2c(c1)OCCO2 | -8% | 3% | 4% | -6% | -2%
Cc1cccnc1NC(=O)NC(=O)c1ccc(C(C)(C)C)s1 | 5.4µM* | 2.2µM* | ? | ? | nt
CC(C)Cn1c(=O)c2ccccc2n2c(CCC(=O)Nc3ccc(F)cc3)nnc12 | -1% | nt | nt | nt | 0%
COC(=O)CNc1c(-c2ccccc2)nc2ccc(Br)cn12 | 7.6µM* | ? | ? | ? | 29%
Cc1ccc([N+](=O)[O-])cc1S(=O)(=O)Nc1cccc(-c2ccc(N3CCOCC3)nn2)c1 | 3µM* | ? | 9.2µM* | 20% | nt
CC(/C=N/Nc1nc(C)cc(C)n1)=C\c1ccc(C(C)C)cc1 | 19µM* | 8% | 2% | -4% | -6%
Cc1ccc(NC(=O)c2ccc(-c3cccc(Cl)c3C)o2)cc1 | 7.6µM* | nt | nt | nt | -19%
Cc1ccc(-c2nc3ccsc3c(=O)o2)cc1 | 2.7µM* | 2.5µM* | 18µM* | 2.8µM* | 105%
O=C(N/N=C/c1ccccn1)c1ccc([N+](=O)[O-])cc1 | 19µM* | 5% | 9% | -2% | 4%
SMILES | FLuc modulator | Rab9 prom act | ELG1 genotoxic | NPC1 promoter act | SMN2 splice enh
CC(NC(=S)Nc1cccc(C(F)(F)F)c1)C(C)(C)C (configuration not stated) | -4% | -7% | -12% | 0% | -7%
CC1CN(C(=O)Nc2ccc3snnc3c2)c2ccccc21 (configuration not stated) | 19µM* | 4% | ? | -1% | ?
CCOc1ccccc1OCC(=O)Nc1cccc(S(=O)(=O)N2CCCCCC2)c1 | 1% | 0% | -1% | 7% | nt
O=C(O)c1cccc(C(=O)Nc2cccc(NC(=O)C3CCCO3)c2)c1 (configuration not stated) | 2.1µM* | 22% | -6% | 20% | nt
COc1ccc(C(=O)Nc2nnc(S(=O)(=O)N3CCC(C)CC3)s2)cc1OC | 3.4µM*! | -2% | -1% | -1% | nt
Cc1ccc2nc(C(O)C(O)c3nc4ccc(C)cc4[nH]3)[nH]c2c1 (configuration not stated) | 11µM* | 19% | ? | 8% | -8%
COc1ccc(C2=NN(c3nc(C(=O)O)cs3)C(O)(C(F)(F)F)C2)c(OC)c1 (configuration not stated) | 11µM* | -4% | 0% | -1% | -4%
C/C(=N\NC(=O)c1nnn(-c2nonc2N)c1-c1ccccc1)c1ccco1 | -1% | 7% | 5% | 1% | nt
CCc1ccc(C2=NN(C(C)=O)C(c3ccco3)C2)cc1 (configuration not stated) | 8.5µM* | 1.8µM* | 16µM* | 3.5µM* | 13µM*
C=CC[C@@H](CC(=O)NCCO)C(=O)N[C@@H](COC(=O)[C@@H](CC=C)Cc1ccc(F)cc1)Cc1c[nH]c2ccccc12 | nt | nt | -3% | nt | nt
CCOC(=O)Nc1ccc(C(=O)/C=C/c2ccccc2)cc1 | 17µM* | -49% | 7% | 17% | nt
C=Cc1ccc(Cn2c(C)c(CNCCc3ccc(OCC)cc3)c(C(=O)O)c2C)cc1 | -8% | nt | nt | nt | -4%
Cc1ccc(CSc2nnc(-c3ccc4c(c3)OCO4)o2)cc1 | ? | -6% | 8% | 3% | 13%
O=C(O)Cc1ccc(NC(=O)Cc2ccc3ccccc3c2)cc1 | -4% | 2% | -7% | -1% | nt
CCC(C(=O)O/N=C(\N)c1cccc(C)c1)c1ccccc1 (configuration not stated) | ? | 9% | 25% | 15% | 4%
COc1cccc(Nc2nc(N)nc(-c3oc4ccccc4c3C)n2)c1 | 19µM* | 19% | 3% | -7% | ?
COC(=O)c1ccccc1NC(=O)c1cc2sccc2n1C | ? | 11% | -1% | -4% | -2%
CCOc1cccc2cc(-c3nnc(Nc4ccc(F)c(Cl)c4)s3)c(=O)oc12 | -3% | nt | nt | nt | nt
CC(C)(C)c1ccc(-c2cnco2)cc1 | 17µM* | 1% | 3% | 2% | nt
O=C(Nc1ccccc1F)NC1CC1 | -2% | 23% | 7% | -3% | 2%
O=C(NC(=S)NCC1COc2ccccc2O1)c1ccccc1 (configuration not stated) | ? | 0% | 0% | 0% | -33%
Cc1ccc(-c2cc(N)n3nc(-c4ccc(C)cc4)cc3n2)cc1 | 1% | -1% | -3% | 0% | -26%
COc1cccc2cc(C(=O)Nc3cc(C)cc(C)c3)/c(=N/NS(=O)(=O)c3ccccc3)oc12 | 1% | -4% | ? | 0% | nt
O=C(N/N=C/c1cccc(F)c1)c1c(O)c2ccccc2[nH]c1=O | 4% | ? | ? | ? | -22%
O=c1[nH]c(/C=C/c2ccc(Br)cc2)nc2ccccc12 | 0.17µM* | 0.4µM* | ? | 0.32µM* | nt
O=C(Nc1ccccc1C(=O)Nc1ccccc1C(=O)O)c1ccccc1 | 15µM* | 3% | -18% | -5% | nt
CCOC(=O)N/N=C/c1cn(CCCOc2ccc(C)cc2)c2ccccc12 | -3% | ? | -1% | 1.8µM* | -70%
Cc1ccc(C(=O)c2c(C)oc3c2C(=O)C(=O)c2ccccc2-3)cc1 | -15% | 3% | -5% | -14% | -109%
COC(=O)N/N=C/c1ccc(Oc2ccccc2)cc1 | 15µM* | ? | ? | ? | 11µM*
